Among the data in publication PMC9911399, “Two distinct binding modes provide the RNA-binding protein RbFox with extraordinary sequence specificity” are binding signal values, retold here.

The labels stand for the following.
T1: RBFOX1 RRM RbFoxmut (Fox-RRM*) (Homo sapiens, UniProt Q9NWB1 109-208, R118D;E147R;N151S;E152T)
T1 sequence: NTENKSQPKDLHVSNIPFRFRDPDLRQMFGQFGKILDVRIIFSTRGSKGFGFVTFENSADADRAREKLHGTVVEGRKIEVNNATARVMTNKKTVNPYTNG

B1: UAACCGA (DNA:RNA)
RNA: GGGAGACCGGAAUUCAGAUUGUCCUAACCGAUUAAAUCCCGUCGUAGCCACCA
DNA 1: CAATCTGAATTCCGGTCTCCC
DNA 2: TGGTGGCTACGACGGGATT
B2: UGACGUC (DNA:RNA)
RNA: B1 RNA with A26G, C29G, G30U, A31C
DNA 1: CAATCTGAATTCCGGTCTCCC
DNA 2: TGGTGGCTACGACGGGATT
B3: UGGUAGU (DNA:RNA)
RNA: B1 RNA with A26G, A27G, C28U, C29A, A31U
DNA 1: CAATCTGAATTCCGGTCTCCC
DNA 2: TGGTGGCTACGACGGGATT
B4: UGCCGUU (DNA:RNA)
RNA: B1 RNA with A26G, A27C, C29G, G30U, A31U
DNA 1: CAATCTGAATTCCGGTCTCCC
DNA 2: TGGTGGCTACGACGGGATT
B5: CCAUGGC (DNA:RNA)
RNA: B1 RNA with U25C, A26C, C28U, C29G, A31C
DNA 1: CAATCTGAATTCCGGTCTCCC
DNA 2: TGGTGGCTACGACGGGATT
B6: AUCUUAC (DNA:RNA)
RNA: GGGAGACCGGAAUUCAGAUUGUCCAUCUUACUUAAAUCCCGUCGUAGCCACCA
DNA 1: CAATCTGAATTCCGGTCTCCC
DNA 2: TGGTGGCTACGACGGGATT
B7: UGAUGUG (DNA:RNA)
RNA: B1 RNA with A26G, C28U, C29G, G30U, A31G
DNA 1: CAATCTGAATTCCGGTCTCCC
DNA 2: TGGTGGCTACGACGGGATT
B8: UGAGAUG (DNA:RNA)
RNA: B1 RNA with A26G, C28G, C29A, G30U, A31G
DNA 1: CAATCTGAATTCCGGTCTCCC
DNA 2: TGGTGGCTACGACGGGATT
B9: UGAUGUC (DNA:RNA)
RNA: B6 RNA with A25U, U26G, C27A, U29G, A30U
DNA 1: CAATCTGAATTCCGGTCTCCC
DNA 2: TGGTGGCTACGACGGGATT
B10: AACUUAC (DNA:RNA)
RNA: B6 RNA with U26A
DNA 1: CAATCTGAATTCCGGTCTCCC
DNA 2: TGGTGGCTACGACGGGATT
B11: GCAUGAG (DNA:RNA)
RNA: B6 RNA with A25G, U26C, C27A, U29G, C31G
DNA 1: CAATCTGAATTCCGGTCTCCC
DNA 2: TGGTGGCTACGACGGGATT
B12: GCAUGAC (DNA:RNA)
RNA: B6 RNA with A25G, U26C, C27A, U29G
DNA 1: CAATCTGAATTCCGGTCTCCC
DNA 2: TGGTGGCTACGACGGGATT
B13: GCAGGAG (DNA:RNA)
RNA: B6 RNA with A25G, U26C, C27A, U28G, U29G, C31G
DNA 1: CAATCTGAATTCCGGTCTCCC
DNA 2: TGGTGGCTACGACGGGATT
B14: GGCAUGA (DNA:RNA)
RNA: B6 RNA with A25G, U26G, U28A, A30G, C31A
DNA 1: CAATCTGAATTCCGGTCTCCC
DNA 2: TGGTGGCTACGACGGGATT
B15: GUAUGAC (DNA:RNA)
RNA: B6 RNA with A25G, C27A, U29G
DNA 1: CAATCTGAATTCCGGTCTCCC
DNA 2: TGGTGGCTACGACGGGATT
B16: GUCAUGA (DNA:RNA)
RNA: B6 RNA with A25G, U28A, A30G, C31A
DNA 1: CAATCTGAATTCCGGTCTCCC
DNA 2: TGGTGGCTACGACGGGATT
B17: GCCAUGA (DNA:RNA)
RNA: B6 RNA with A25G, U26C, U28A, A30G, C31A
DNA 1: CAATCTGAATTCCGGTCTCCC
DNA 2: TGGTGGCTACGACGGGATT
B18: GGCAUAA (DNA:RNA)
RNA: B6 RNA with A25G, U26G, U28A, C31A
DNA 1: CAATCTGAATTCCGGTCTCCC
DNA 2: TGGTGGCTACGACGGGATT
B19: AUGAGAG (DNA:RNA)
RNA: B6 RNA with C27G, U28A, U29G, C31G
DNA 1: CAATCTGAATTCCGGTCTCCC
DNA 2: TGGTGGCTACGACGGGATT
B20: GCAUUGA (DNA:RNA)
RNA: B1 RNA with U25G, A26C, C28U, C29U
DNA 1: CAATCTGAATTCCGGTCTCCC
DNA 2: TGGTGGCTACGACGGGATT
B21: CGCAUGA (DNA:RNA)
RNA: B6 RNA with A25C, U26G, U28A, A30G, C31A
DNA 1: CAATCTGAATTCCGGTCTCCC
DNA 2: TGGTGGCTACGACGGGATT
B22: GGAUGAC (DNA:RNA)
RNA: B6 RNA with A25G, U26G, C27A, U29G
DNA 1: CAATCTGAATTCCGGTCTCCC
DNA 2: TGGTGGCTACGACGGGATT
B23: UAACUCA (DNA:RNA)
RNA: B1 RNA with C29U, G30C
DNA 1: CAATCTGAATTCCGGTCTCCC
DNA 2: TGGTGGCTACGACGGGATT
B24: CCUCUGC (DNA:RNA)
RNA: B6 RNA with A25C, U26C, C27U, U28C, A30G
DNA 1: CAATCTGAATTCCGGTCTCCC
DNA 2: TGGTGGCTACGACGGGATT
B25: GACAUAA (DNA:RNA)
RNA: B6 RNA with A25G, U26A, U28A, C31A
DNA 1: CAATCTGAATTCCGGTCTCCC
DNA 2: TGGTGGCTACGACGGGATT
B26: GCAUUUU (DNA:RNA)
RNA: B6 RNA with A25G, U26C, C27A, A30U, C31U
DNA 1: CAATCTGAATTCCGGTCTCCC
DNA 2: TGGTGGCTACGACGGGATT
B27: GCAUAAU (DNA:RNA)
RNA: B6 RNA with A25G, U26C, C27A, U29A, C31U
DNA 1: CAATCTGAATTCCGGTCTCCC
DNA 2: TGGTGGCTACGACGGGATT
B28: GCAUGAU (DNA:RNA)
RNA: B6 RNA with A25G, U26C, C27A, U29G, C31U
DNA 1: CAATCTGAATTCCGGTCTCCC
DNA 2: TGGTGGCTACGACGGGATT
B29: GCAUAGA (DNA:RNA)
RNA: B1 RNA with U25G, A26C, C28U, C29A
DNA 1: CAATCTGAATTCCGGTCTCCC
DNA 2: TGGTGGCTACGACGGGATT
B30: GCAUGAA (DNA:RNA)
RNA: B6 RNA with A25G, U26C, C27A, U29G, C31A
DNA 1: CAATCTGAATTCCGGTCTCCC
DNA 2: TGGTGGCTACGACGGGATT
B31: GCAUAAA (DNA:RNA)
RNA: B6 RNA with A25G, U26C, C27A, U29A, C31A
DNA 1: CAATCTGAATTCCGGTCTCCC
DNA 2: TGGTGGCTACGACGGGATT

Changes are numbered by the printed parent chain; changes in the protein carry UniProt numbers. In all, about 16,000 sequences were measured (“ka relative to ugcaugu”: median about 0.096, highest 2% from about 0.35 on). The list comes from a sample in which the highest values are over-represented; it also holds similar and randomly drawn sequences.

The target of this experiment is T1, RBFOX1 RRM RbFoxmut (Fox-RRM*). The experiment can be described thus: EMSA; HiTS-Eq, 1 nM pool, 10 min; buffer printed only for the single-RNA assays: 10 mM Tris pH 7.5, 150 mM NaCl, 3.4 mM EDTA, 0.001% NP-40, 30 C. The note with it: tags: His6 N-terminal (pET28a); label: 5' 32P. The procedure, abridged: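 Purified RbFox RRM, wild type or mutant, was incubated for 10 min in 50 µL with 1 nM of a 5′-radiolabelled RNA pool carrying 7 randomized nucleotides, whose flanks were annealed to DNA oligonucleotides, over a series of increasing protein concentrations. Unbound RNA was resolved on 8% native PAGE, cut out, reverse-transcribed, barcoded by PCR and sequenced on an Illumina HiSeq 2500. Relative association constants were derived from changes in read counts for each RNA species versus the control reaction and normalised to the cognate motif.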
For the molecule B1, the binding signal was 0.0866 KA relative to UGCAUGU.

Turning to B2, the binding signal was 0.0923 KA relative to UGCAUGU.

B3: the binding signal was 0.163 KA relative to UGCAUGU.

For B4, the binding signal was 0.113 KA relative to UGCAUGU.

For the molecule B5, the binding signal was 0.0829 KA relative to UGCAUGU.

Regarding B6, the binding signal was 0.12 KA relative to UGCAUGU.

In the case of B7, the binding signal is 0.184 KA relative to UGCAUGU.

With B8, the binding signal was 0.429 KA relative to UGCAUGU.

For the molecule B9, the binding signal is 0.207 KA relative to UGCAUGU.

Consider B10, for which the binding signal was 0.0902 KA relative to UGCAUGU.

Regarding B11, the binding signal is 0.771 KA relative to UGCAUGU.

As for B12, the binding signal is 0.603 KA relative to UGCAUGU.

In the case of B13, the binding signal is 0.0994 KA relative to UGCAUGU.

Turning to B14, the binding signal is 0.624 KA relative to UGCAUGU.

Turning to B15, the binding signal was 0.219 KA relative to UGCAUGU.

Take B16: the binding signal was 0.2 KA relative to UGCAUGU.

Regarding B17, the binding signal was 0.134 KA relative to UGCAUGU.

In the case of B18, the binding signal was 0.117 KA relative to UGCAUGU.

With B19, the binding signal was 0.16 KA relative to UGCAUGU.

Consider B20, for which the binding signal was 0.178 KA relative to UGCAUGU.

As for B21, the binding signal is 0.871 KA relative to UGCAUGU.

B22: the binding signal was 0.124 KA relative to UGCAUGU.

As for B23, the binding signal was 0.1 KA relative to UGCAUGU.

For the molecule B24, the binding signal was 0.0985 KA relative to UGCAUGU.

Take B25: the binding signal was 0.115 KA relative to UGCAUGU.

For B26, the binding signal was 0.113 KA relative to UGCAUGU.

B27: the binding signal was 0.115 KA relative to UGCAUGU.

As for B28, the binding signal is 0.551 KA relative to UGCAUGU.

With B29, the binding signal was 0.132 KA relative to UGCAUGU.

Consider B30, for which the binding signal is 0.798 KA relative to UGCAUGU.

Consider B31, for which the binding signal is 0.144 KA relative to UGCAUGU.
